Laboratory results reported in PubChem BioAssay (Tox21).
Results filed as inconclusive are left out. Calls of active or inactive are those of the source. Unless noted, calls follow the shape of the dose curve; as a rule, active = well fitted curve in the direction sought with a large enough effect in the repeat runs; inconclusive = weak or mixed curves; inactive = no such curve, though single readings can be large; an effect the other way counts as inactive or inconclusive.

Legend:
[1] = qHTS assay to identify small molecule agonists of the hypoxia (HIF-1) signaling pathway - cell viability counter screen (AID 1224844; calls by dose curve; also: nearly all actives have a fitted effect of over 50% in size)
How it was run: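 HRE-bla ME-180; 0.5% dFBS; cpd 17 h, 37C, 5% CO2; CellTiter-Glo lum., 30 min RT, post-FRET read, same wells.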

[2] = qHTS assay to identify small molecule agonists of H2AX (AID 1224845; active = well fitted activation curve with a large enough effect in the signal ratio in the repeat runs, not every such curve was filed as active; the % refers to the signal ratio)
How it was run: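 Wild-type CHO-K1 cells, plated overnight, exposed 3hr at 37C to 15 concentrations (0.76% DMSO final). Lysed, then HTRF anti-pH2AX (S139) cryptate and anti-H2AX-d2 antibodies, 24 hr room temperature; 665/620 nm emission read.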

[3] = qHTS assay to identify small molecule agonists of the hypoxia (HIF-1) signaling pathway (AID 1224846; active = well fitted activation curve with a large enough effect in the signal ratio in the repeat runs, not every such curve was filed as active; the % refers to the signal ratio)
How it was run: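 Reporter induction in HRE-bla ME-180 cells is taken as agonism: cells sit 5 hrs after plating, receive compounds or DMSO only, incubate 17 hrs at 37C under 5% CO2, and are loaded with CCF4-AM for beta-lactamase FRET measurement.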

[4] = qHTS assay to identify small molecule agonists of H2AX - cell viability counter screen (AID 1224847; calls by dose curve; also: top concentration of the series differs between compounds; nearly all actives have a fitted effect of over 30% in size)
How it was run: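 Viability of CHO-K1 (wild type) cells after 3 hr compound exposure was measured by CellTiter-Glo luminescence.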

[5] = qHTS assay to identify small molecule antagonists of the estrogen related receptor (ERR) signaling pathway from Tox21 library (AID 1224848); also: nearly all actives have a fitted effect of over 50% in size
How it was run: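 Compounds dissolved in DMSO are pin-transferred onto ERR reporter cells (2,000 per well) that have settled for 6 h at 37 C. Plates then incubate 18 h at 37 C before ONE-Glo luciferase reagent and a luminescence read 30 min later.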

[6] = qHTS assay to identify small molecule agonists of the estrogen related receptor (ERR) signaling pathway from Tox21 library (AID 1224849; calls by dose curve; also: nearly all actives have a fitted effect of over 15% in size); details: ERR reporter cell line, ONE-Glo luciferase, 18 h; at 92.4 µM (top of the series) unless noted
How it was run: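 Tox21 compounds tested for ERR agonism in an NTP reporter cell line: 18 h treatment at 37 C, then ONE-Glo luminescence.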

[7] = qHTS RealTime-Glo MT Cell Viability Assay in HepG2 cells - 24 hour (AID 1224867); also: nearly all actives have a fitted effect of over 50% in size
How it was run: (§1)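 HepG2 cells (600/well) were dispensed with RealTime-Glo reagents, incubated 5 h at 37 °C, then treated with compounds in DMSO for up to 40 h. Nonlytic NanoLuc luminescence reflecting viable cells was read at each stated time point.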

[8] = qHTS RealTime-Glo MT Cell Viability Assay in HEK293 cells - 32 hour (AID 1224868); also: top concentration of the series differs between compounds; nearly all actives have a fitted effect of over 50% in size
How it was run: (§2)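 HEK293 cells seeded with NanoLuc/prosubstrate reagent, rested 5 h at 37 C, then dosed and kept at 37 C up to 40 h. Nonlytic real-time luminescence from viable cells read at 0, 8, 16, 24, 32 and 40 h.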

[9] = A CellTox Green Cytotoxicity Assay to monitor cytotoxicity in HEK293 cells - 0 hour (AID 1224869); also: nearly all actives have a fitted effect of over 50% in size
How it was run: (§3)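 Tox21 screen in HEK293: membrane-impermeant cyanine dye fluoresces on binding dead-cell DNA; compound pinned 5 h post-seeding, plates held at 37 C, signal read repeatedly through 40 h.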

[10] = A CellTox Green Cytotoxicity Assay to monitor cytotoxicity in HEK293 cells - 40 hour (AID 1224871); also: nearly all actives have a fitted effect of over 45% in size
How it was run: as §3

[11] = qHTS RealTime-Glo MT Cell Viability Assay in HEK293 cells - 16 hour (AID 1224872)
How it was run: as §2

[12] = qHTS RealTime-Glo MT Cell Viability Assay in HepG2 cells - 8 hour (AID 1224873); also: nearly all actives have a fitted effect of over 55% in size
How it was run: (§4)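 HepG2 cells (600/well) mixed with RealTime-Glo MT reagent, settled 5 h at 37 C/5% CO2 before compound addition. Nonlytic NanoLuc luminescence from viable-cell prosubstrate reduction read repeatedly during 40 h treatment at 37 C.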

[13] = qHTS RealTime-Glo MT Cell Viability Assay in HEK293 cells - 40 hour (AID 1224874); details: RealTime-Glo luminescence; max response: active compounds read low; also: nearly all actives have a fitted effect of over 50% in size
How it was run: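 HEK293 + NanoLuc + prosubstrate, 600 cells/well; 5 h, 37 C/5% CO2; compound 23 nL in DMSO by pintool; 37 C; luminescence read at 0, 8, 16, 24, 32 and 40 h time points.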

[14] = A CellTox Green Cytotoxicity Assay to monitor cytotoxicity in HEK293 cells - 24 hour (AID 1224875); also: nearly all actives have a fitted effect of over 45% in size
How it was run: as §3

[15] = A CellTox Green Cytotoxicity Assay to monitor cytotoxicity in HepG2 cells - 16 hour (AID 1224876); also: nearly all actives have a fitted effect of over 45% in size
How it was run: (§5)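 Measurements at 0, 8, 16, 24, 32 and 40 h of treatment captured CellTox Green fluorescence in HepG2 cells that had been co-plated with reagent and preincubated 5 h at 37 C/5% CO2.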

[16] = qHTS RealTime-Glo MT Cell Viability Assay in HepG2 cells - 32 hour (AID 1224877); also: nearly all actives have a fitted effect of over 55% in size; also: potency is read from the fitted curve at half-maximal effect
How it was run: as §1

[17] = A CellTox Green Cytotoxicity Assay to monitor cytotoxicity in HepG2 cells - 40 hour (AID 1224879); also: nearly all actives have a fitted effect of over 40% in size; also: potency is read from the fitted curve at half-maximal effect
How it was run: as §5

[18] = target: Thyrotropin receptor (Homo sapiens) (UniProt P16473); experiment: qHTS assay to identify small molecule agonists of the thyroid stimulating hormone receptor (TSHR) signaling pathway (AID 1224843; calls by dose curve; also: nearly all actives have a fitted effect of over 45% in size)
How it was run: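 HEK293/TSHR, 800 cells/well; cpd 30 min RT; add cAMP-d2 + anti-cAMP-cryptate, 1 h RT; fluorescence read on plate reader. 15-pt titration, n=3.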

[19] = qHTS RealTime-Glo MT Cell Viability Assay in HepG2 cells - 40 hour (AID 1224870); also: nearly all actives have a fitted effect of over 50% in size; also: potency is read from the fitted curve at half-maximal effect
How it was run: as §4

[20] = A CellTox Green Cytotoxicity Assay to monitor cytotoxicity in HepG2 cells - 24 hour (AID 1224878); also: nearly all actives have a fitted effect of over 45% in size; also: potency is read from the fitted curve at half-maximal effect
How it was run: as §5
% is scaled to controls: 0 for no effect and ±100 for the full control effect.

Thyrotropin receptor (Homo sapiens), sequence (P16473 whole entry, looked up): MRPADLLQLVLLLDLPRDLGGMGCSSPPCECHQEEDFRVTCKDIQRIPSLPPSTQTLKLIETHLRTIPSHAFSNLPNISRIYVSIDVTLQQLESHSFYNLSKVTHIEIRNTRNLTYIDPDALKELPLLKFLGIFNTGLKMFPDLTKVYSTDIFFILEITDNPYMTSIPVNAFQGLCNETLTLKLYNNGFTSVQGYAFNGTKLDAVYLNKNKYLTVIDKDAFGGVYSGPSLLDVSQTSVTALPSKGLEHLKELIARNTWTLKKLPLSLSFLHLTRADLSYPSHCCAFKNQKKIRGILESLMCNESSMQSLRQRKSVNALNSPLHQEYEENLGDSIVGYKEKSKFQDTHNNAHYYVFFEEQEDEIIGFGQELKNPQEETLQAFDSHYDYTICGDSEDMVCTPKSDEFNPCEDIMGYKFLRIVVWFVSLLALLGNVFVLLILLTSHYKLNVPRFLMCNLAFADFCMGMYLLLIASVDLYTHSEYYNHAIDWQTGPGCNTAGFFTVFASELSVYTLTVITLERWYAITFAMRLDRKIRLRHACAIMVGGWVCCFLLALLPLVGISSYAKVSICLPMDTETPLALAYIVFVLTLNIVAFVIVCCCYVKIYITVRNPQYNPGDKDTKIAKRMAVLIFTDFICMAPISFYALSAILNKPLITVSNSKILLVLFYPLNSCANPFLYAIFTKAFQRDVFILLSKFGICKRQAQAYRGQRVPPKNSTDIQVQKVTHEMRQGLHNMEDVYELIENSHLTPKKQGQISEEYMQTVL

CCOC(=O)C1CC(=O)C(=C(O)C2CC2)C(=O)C1 (configuration not stated)
inactive: Potency [1] | Potency [2] | outcome [3] | Potency [4] | Potency [5] | activity change, positive = activation [6] 6.54% | Potency [7] | Potency [8] | Potency [9] | Potency [10] | Potency [11] | outcome [12] | max response [13] 0.979% | Potency [14] | Potency [15] | Potency [16] | Potency [17]

CCCCN1C[C@H](O)[C@@H](O)[C@H](O)[C@H]1CO
inactive: Potency [18] | Potency [1] | Potency [4] | Potency [7] | Potency [9] | Potency [19] | Potency [11] | outcome [12] | max response [13] 5.15% | Potency [14] | Potency [15] | Potency [16] | Potency [20] | Potency [17]

CC(=O)N[C@@H](CC(C)C)C(=O)O
inactive: Potency [1] | Potency [2] | outcome [3] | Potency [4] | Potency [5] | activity change, positive = activation [6] -0.851% [at 42.5 µM] | Potency [7] | Potency [8] | Potency [9] | Potency [19] | Potency [10] | Potency [11] | outcome [12] | max response [13] -2.78% | Potency [14] | Potency [15] | Potency [16] | Potency [17]

C=CCCC=C
inactive: Potency [18] | outcome [3] | Potency [4] | Potency [5] | activity change, positive = activation [6] 2.68% | Potency [7] | Potency [8] | Potency [19] | Potency [10] | Potency [11] | outcome [12] | max response [13] 4.67% | Potency [14] | Potency [15] | Potency [16] | Potency [20] | Potency [17]

Cn1cnc2c(F)c(Nc3ccc(Br)cc3Cl)c(C(=O)NOCCO)cc21
inactive: Potency [1] | Potency [2] | outcome [3] | Potency [4] | Potency [5] | activity change, positive = activation [6] -7.67% [at 42.5 µM] | Potency [8] | Potency [9] | Potency [10] | Potency [11] | outcome [12] | max response [13] -9.97% | Potency [14]
active: Potency [19] 0.674 µM | Potency [16] 0.535 µM | Potency [20] 0.0301 µM | Potency [17] 0.0379 µM

Nc1cccc(S(=O)(=O)O)c1
inactive: Potency [18] | Potency [2] | outcome [3] | Potency [4] | Potency [7] | Potency [8] | Potency [9] | Potency [11] | outcome [12] | max response [13] 3% | Potency [14] | Potency [15] | Potency [16] | Potency [20] | Potency [17]

COc1cc2c(cc1N)oc1ccccc12
inactive: Potency [18] | Potency [4] | Potency [5] | Potency [7] | Potency [9] | Potency [10] | outcome [12] | Potency [14] | Potency [15] | Potency [16] | Potency [20] | Potency [17]

COc1ccc(S(=O)(=O)Nc2nnc(CC(C)C)s2)cc1
inactive: Potency [1] | Potency [2] | outcome [3] | Potency [4] | Potency [7] | Potency [8] | Potency [9] | Potency [19] | Potency [10] | Potency [11] | outcome [12] | max response [13] 6.93% | Potency [14] | Potency [15] | Potency [16] | Potency [20] | Potency [17]
